Results published in PubChem BioAssay AID1159580 (chemical genetic matrix, 2015).
About 2,000 (36%) of roughly 5,500 compounds were called active. Roughly 18% stayed inconclusive and do not appear here. No stated cut-off is given here; in the data, active means normalized growth mostly below about 0.91 (no sharp cut-off); inconclusive means no clear call, values can overlap the other calls; inactive means mostly above about 0.92. The list shows a part of the results.

Assay: chemical genetic growth profiling, strain panel (AID 1159580);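 further: tested at 20 µM; growth read once vehicle control cultures reached saturation at 30 °C; 1 = growth at the plate median or of vehicle wells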
Details: S. cerevisiae deletion strains, growth OD
[1] = locus YBL105C, strain PKC1, stronger effect = lower value
[2] = locus YBR135W, strain CKS1, stronger effect = lower value
[3] = locus YBR136W, strain MEC1, stronger effect = lower value
[4] = locus YBR160W, strain CDC28, stronger effect = lower value
[5] = locus YDL017W, strain CDC7, stronger effect = lower value
[6] = locus YDL028C, strain MPS1, stronger effect = lower value
[7] = locus YDL108W, strain KIN28, stronger effect = lower value
[8] = locus YDL214C, strain PRR2, stronger effect = lower value
[9] = locus YDR052C, strain DBF4, stronger effect = lower value
[10] = locus YDR226W, strain ADK1, stronger effect = lower value
[11] = locus YDR477W, strain SNF1, stronger effect = lower value
[12] = locus YER123W, strain YCK3, stronger effect = lower value
[13] = locus YER133W, strain GLC7, stronger effect = lower value
[14] = locus YFR003C, strain YPI1, stronger effect = lower value
[15] = locus YFR019W, strain FAB1, stronger effect = lower value
[16] = locus YFR028C, strain CDC14, stronger effect = lower value
[17] = locus YGR040W, strain KSS1, stronger effect = lower value
[18] = locus YGR052W, strain FMP48, stronger effect = lower value
[19] = locus YGR092W, strain DBF2, stronger effect = lower value
[20] = locus YHR030C, strain SLT2, stronger effect = lower value
[21] = locus YHR079C, strain IRE1, stronger effect = lower value
[22] = locus YHR082C, strain KSP1, stronger effect = lower value
[23] = locus YHR205W, strain SCH9, stronger effect = lower value
[24] = locus YIL147C, strain SLN1, stronger effect = lower value
[25] = locus YJL095W, strain BCK1, stronger effect = lower value
[26] = locus YJL128C, strain PBS2, stronger effect = lower value
[27] = locus YJL157C, strain FAR1, stronger effect = lower value
[28] = locus YJR016C, strain ILV3, stronger effect = lower value
[29] = locus YJR066W, strain TOR1 (second series), stronger effect = lower value
[30] = locus YJR066W, strain TOR1, stronger effect = lower value
[31] = locus YKL048C, strain ELM1, stronger effect = lower value
[32] = locus YKL067W, strain YNK1, stronger effect = lower value
[33] = locus YKL101W, strain HSL1, stronger effect = lower value
[34] = locus YKL203C, strain TOR2, stronger effect = lower value
[35] = locus YLR113W, strain HOG1, stronger effect = lower value
[36] = locus YLR133W, strain CKI1, stronger effect = lower value
[37] = locus YLR403W, strain SFP1, stronger effect = lower value
[38] = locus YML070W, strain DAK1, stronger effect = lower value
[39] = locus YMR001C, strain CDC5, stronger effect = lower value
[40] = locus YMR205C, strain PFK2 (second series), stronger effect = lower value
[41] = locus YNL006W, strain LST8, stronger effect = lower value
[42] = locus YNL020C, strain ARK1, stronger effect = lower value
[43] = locus YNL161W, strain CBK1, stronger effect = lower value
[44] = locus YNL183C, strain NPR1, stronger effect = lower value
[45] = locus YNL207W, strain RIO2, stronger effect = lower value
[46] = locus YNL222W, strain SSU72, stronger effect = lower value
[47] = locus YNL307C, strain MCK1 (second series), stronger effect = lower value
[48] = locus YOL136C, strain PFK27, stronger effect = lower value
[49] = locus YOR061W, strain CKA2, stronger effect = lower value
[50] = locus YOR119C, strain RIO1, stronger effect = lower value
[51] = locus YOR231W, strain MKK1, stronger effect = lower value
[52] = locus YOR329C, strain SCD5, stronger effect = lower value
[53] = locus YPL031C, strain PHO85, stronger effect = lower value
[54] = locus YPL153C, strain RAD53, stronger effect = lower value
[55] = locus YPL204W, strain HRR25, stronger effect = lower value
[56] = locus YPL209C, strain IPL1, stronger effect = lower value
[57] = locus YPL256C, strain CLN2, stronger effect = lower value
[58] = locus YPR025C, strain CCL1, stronger effect = lower value
[59] = locus YPR106W, strain ISR1, stronger effect = lower value
[60] = locus YPR111W, strain DBF20, stronger effect = lower value
[61] = strain NNK1, stronger effect = lower value
[62] = locus YAR019C, strain CDC15, stronger effect = lower value
[63] = locus YDL101C, strain DUN1, stronger effect = lower value
[64] = locus YDL132W, strain cdc53, stronger effect = lower value
[65] = locus YDR054C, strain cdc34, stronger effect = lower value
[66] = locus YFL009W, strain cdc4, stronger effect = lower value
[67] = locus YFL029C, strain CAK1, stronger effect = lower value
[68] = locus YKL193C, strain SDS22, stronger effect = lower value
[69] = locus YMR277W, strain FCP1, stronger effect = lower value
[70] = locus YOL078W, strain AVO1, stronger effect = lower value
[71] = strain TSCII, stronger effect = lower value

Measured: normalized growth

Oc1c(Br)cc(Br)cc1C=Nc1ccccn1
inactive: [1] 0.969 | [2] 0.965 | [3] 0.967 | [4] 0.965 | [5] 0.958 | [6] 0.96 | [7] 0.978 | [9] 0.968 | [10] 0.989 | [14] 0.952 | [16] 0.984 | [24] 0.965 | [26] 0.937 | [28] 0.974 | [39] 0.962 | [43] 0.968 | [45] 0.965 | [46] 0.96 | [52] 0.963 | [56] 0.967 | [58] 0.968 | [59] 0.962 | [60] 0.953 | [61] 0.947
active: [8] 0.221 | [11] 0.417 | [12] 0.119 | [13] 0.288 | [15] 0.111 | [17] 0.437 | [18] 0.179 | [19] 0.16 | [20] 0.133 | [21] 0.135 | [22] 0.161 | [23] 0.118 | [25] 0.132 | [27] 0.165 | [29] 0.368 | [30] 0.141 | [31] 0.55 | [32] 0.213 | [33] 0.375 | [34] 0.348 | [35] 0.154 | [36] 0.165 | [37] 0.167 | [38] 0.113 | [40] 0.211 | [41] 0.895 | [42] 0.14 | [44] 0.146 | [47] 0.23 | [48] 0.116 | [49] 0.114 | [50] 0.341 | [51] 0.12 | [53] 0.296 | [54] 0.23 | [55] 0.304 | [57] 0.155

Oc1c(Br)cc(Br)cc1/C=N\n1cnnc1
active: [8] 0.588 | [11] 0.308 | [12] 0.452 | [13] 0.483 | [17] 0.391 | [18] 0.323 | [19] 0.116 | [20] 0.307 | [21] 0.246 | [22] 0.32 | [23] 0.0783 | [25] 0.26 | [27] 0.412 | [30] 0.287 | [31] 0.289 | [32] 0.503 | [33] 0.225 | [34] 0.244 | [35] 0.369 | [36] 0.305 | [37] 0.122 | [38] 0.606 | [40] 0.355 | [42] 0.259 | [44] 0.354 | [47] 0.138 | [48] 0.517 | [49] 0.15 | [50] 0.237 | [51] 0.316 | [53] 0.303 | [54] 0.416 | [55] 0.348 | [57] 0.462 | [61] 0.289
inactive: [62] 0.938 | [1] 0.942 | [2] 0.943 | [3] 0.943 | [4] 0.958 | [5] 0.943 | [6] 0.941 | [63] 0.915 | [7] 0.945 | [64] 0.947 | [9] 0.947 | [65] 0.933 | [10] 0.947 | [66] 0.954 | [67] 0.949 | [14] 0.945 | [15] 0.791 | [16] 0.958 | [24] 0.907 | [28] 0.951 | [29] 0.728 | [68] 0.943 | [39] 0.903 | [69] 0.931 | [41] 0.927 | [43] 0.944 | [45] 0.942 | [46] 0.944 | [70] 0.926 | [52] 0.934 | [56] 0.95 | [58] 0.946 | [59] 0.918 | [60] 0.918 | [71] 0.938

Oc1c(Br)cc(Br)cc1C=Nc1ccc(Sc2ccccc2)nc1Sc1ccccc1
inactive: [62] 0.92 | [1] 0.945 | [2] 0.926 | [3] 0.945 | [4] 0.936 | [5] 0.948 | [6] 0.917 | [63] 0.969 | [7] 0.926 | [64] 0.931 | [9] 0.955 | [65] 0.927 | [10] 0.932 | [66] 0.927 | [67] 0.937 | [14] 0.94 | [16] 0.924 | [24] 0.931 | [26] 0.904 | [28] 0.953 | [68] 0.93 | [39] 0.922 | [69] 0.904 | [41] 0.941 | [43] 0.945 | [45] 0.953 | [46] 0.915 | [70] 0.928 | [52] 0.951 | [56] 0.949 | [58] 0.935 | [59] 0.945 | [60] 0.915 | [61] 0.945 | [71] 0.928
active: [8] 0.331 | [11] 0.311 | [12] 0.364 | [13] 0.285 | [17] 0.351 | [18] 0.196 | [19] 0.155 | [20] 0.103 | [21] 0.151 | [22] 0.155 | [23] 0.0625 | [25] 0.14 | [27] 0.208 | [29] 0.591 | [30] 0.162 | [31] 0.483 | [32] 0.24 | [33] 0.353 | [34] 0.388 | [35] 0.383 | [36] 0.226 | [37] 0.134 | [38] 0.406 | [40] 0.248 | [42] 0.174 | [44] 0.236 | [47] 0.222 | [48] 0.43 | [49] 0.142 | [50] 0.313 | [51] 0.196 | [53] 0.29 | [54] 0.249 | [55] 0.311 | [57] 0.314
